Bioassay records from PubChem BioAssay.
Hits are enriched below; roughly 0.52% of the tested compounds scored in any of these assays.
Sa helicase inh: inhibitors of S. aureus replicative helicase, primary screen, biochemical, fluorescence unwinding readout; replicative DNA helicase (DnaC/DnaB), Staphylococcus aureus; purified S. aureus helicase, fluorescence unwinding assay; AID 485395, 2010; 120,000 tested, 0.05% active; inhibition, % (no concentration beside the values); in the data active means inhibition above about 25%, passing the limit was not always enough;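 further: 0% = mean of negative control wells and 100% = mean of positive control wells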
Sa growth inh: S. aureus growth inhibition at 42 and 30 °C, primary screen, LtaS inhibitor project, RN4220, two temperatures | OD600, 20 h, 42 °C; hits give low values | relative growth, % (no concentration beside the values) | 170,000 tested, 0.53% active;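 active means relative growth at most 50% at the other temperature and 20+ points below 30 °C, or under 10% at both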
Starred values were filed as active, the others as inactive.

Screening CC(C)n1nc(C(=O)Nc2ccc3c(c2)CCC3)c2ccccc2c1=O returned Sa helicase inh -2 and Sa growth inh 91.
`O=C(CCN1C(=O)c2ccccc2C1=O)Oc1cccc2cccnc12` gave Sa helicase inh -8 and Sa growth inh -0.6*.
Screening CCOC(=O)c1sc(-c2ccccc2)cc1N returned Sa helicase inh 7.
Screening Cc1cc(C)cc(NC(=S)NC2CCCCC2)c1 returned Sa growth inh 79.
COc1ccc(/C=C(\C#N)c2cccs2)cc1 was read as Sa helicase inh -12 and Sa growth inh 47*.
`Cc1cc(C)cc(OC(=O)CCN2C(=O)c3ccccc3C2=O)c1` gave Sa helicase inh 17 and Sa growth inh -1.1*.
`CSc1nnc(COc2cccc(C)c2)n1C` gave Sa helicase inh 5 and Sa growth inh 127.
Screening CCN1CCN(C(=O)N[C@@H](C(=O)N[C@@H]2C(=O)N3[C@@H]2SC(C)(C)[C@@H]3C(=O)O)c2ccccc2)C(=O)C1=O returned Sa growth inh -0.5*.
For O=C(O)/C=C/C(=O)Nc1ccc(C2CCCCC2)cc1 the results were Sa growth inh 146.
CC(NC(=O)c1cc(=O)c2ccccc2o1)C(c1ccccc1)N1CCOCC1 (centres undefined) was read as Sa helicase inh 35* and Sa growth inh 82.
Screening O=C(NCc1cccnc1)c1ccc(Br)cc1 returned Sa helicase inh 18.
For O=S(c1c(F)c(F)c(F)c(F)c1F)c1c(F)c(F)c(F)c(F)c1F the results were Sa helicase inh 21 and Sa growth inh 0.7*.
CCN1CCN(C(=O)NC(C(=O)NC2C(=O)N3C(C(=O)O)=C(CSc4nnnn4C)CSC23)c2ccc(O)cc2)C(=O)C1=O (centres undefined) was read as Sa growth inh -1.3*.
For CSc1ccc([C@H]2[C@H](C(=O)O)CC(=O)N2Cc2ccccc2)cc1 the results were Sa helicase inh 2 and Sa growth inh 102.
For O=C(Cc1ccc(F)cc1)N1CCC(c2nc3c(nnn3Cc3ccc(F)cc3)c(=O)[nH]2)CC1 the results were Sa growth inh 57.
Screening CC(C)(C)C1CCc2nc(NC(=O)c3ccc([N+](=O)[O-])cc3)sc2C1 (centres undefined) returned Sa growth inh 95.
For COc1nc(OC)nc(N2CCN(c3cc(C)ccc3C)CC2)n1 the results were Sa helicase inh 7 and Sa growth inh 92.
O=C(Nc1nnc(C2CC2)o1)c1ccc(S(=O)(=O)N2CCCCC2)cc1 was read as Sa helicase inh 5 and Sa growth inh 12.
Screening COc1cc(Cc2cnc(N)nc2N)cc(OC)c1OC returned Sa growth inh -1.0*.
For COc1ccc(-n2nnnc2SCSc2nnnn2-c2ccc(OC)cc2)cc1 the results were Sa helicase inh 8 and Sa growth inh 117.
`Cc1conc1NC(c1cccs1)c1ccc2cccnc2c1O` (centres undefined) gave Sa helicase inh 11 and Sa growth inh 3.1*.
O=C(CCC1CCCCC1)NC1CCCC1 was read as Sa helicase inh 7 and Sa growth inh 116.
Screening CC(C)(O/N=C(\C(=O)N[C@@H]1C(=O)N2C(C(=O)[O-])=C(C[n+]3ccccc3)CS[C@H]12)c1csc(N)n1)C(=O)O returned Sa growth inh 77.
COC1=CC(=O)c2ccccc2C1=O was read as Sa helicase inh 29 and Sa growth inh 1.0*.
Screening c1ccc(-n2cc(-c3nc4ccccc4[nH]3)c(-c3ccco3)n2)cc1 returned Sa helicase inh -5 and Sa growth inh 46.
N#C/C(=C\c1ccc(C(F)(F)F)cc1)c1cccs1 was read as Sa growth inh 99.
COc1ccc(Cc2nc(-c3ccccc3)n[nH]c2=S)cc1 was read as Sa growth inh 85.
Screening O=C(NCC(c1cccnc1)N1CCOCC1)Nc1ccccc1 (centres undefined) returned Sa helicase inh 7 and Sa growth inh 93.
CCCCNC(=O)C(CC)Sc1nc2ccccc2c(=O)n1CCc1ccc(OC)c(OC)c1 (centres undefined) was read as Sa growth inh 86.
Oc1ccccc1C=Nc1cccc(N=Cc2ccccc2O)c1 was read as Sa helicase inh 1 and Sa growth inh 109.
For OC(CNCCc1cccs1)COc1ccccc1 (centres undefined) the results were Sa growth inh 105.
Screening Cc1ccn(CCC(=O)N(C)Cc2ccco2)n1 returned Sa helicase inh 18 and Sa growth inh 103.
